# Results as given in PubChem BioAssay (EPA / NIEHS).
# Results filed as inconclusive are left out. Active and inactive are the calls of the source. The calls were made as follows: active = hit-call score of the fitted dose curve at least 0.9, where 1 is the maximum; inconclusive = response in the unintended direction; inactive = score below 0.9.
# Assays:
# [1] = molecular target: human Neurokinin, NK2 Receptor, TACR2 (gene 6865) (UniProt P21452); experiment: NVS_GPCR_hNK2: NovaScreen (NVS) G Protein-Coupled Receptor Assay for human Neurokinin, NK2 Receptor (AID 2283278);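 also: actives reduce bound radioligand signal relative to DMSO baseline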
# Outline: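 Test chemicals displace a radioligand from receptor prepared from CHO cells in a cell-free format, read after 4 hours by scintillation counting on filters. Screening starts at 25 uM in duplicate, and active chemicals then go to concentration series.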
# [2] = molecular target: Muscarinic acetylcholine receptor M3 (Homo sapiens) (UniProt P20309); experiment: NVS_GPCR_hM3: NovaScreen (NVS) G Protein-Coupled Receptor Assay for human Muscarinic, M3 Receptor (AID 2283272)
# Outline: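 Radioligand displacement binding on human M3 receptor in CHO-derived membranes, 1 h incubation, filter-based scintillation counting. Primary screen in duplicate at 25 uM; actives followed up in concentration series; loss of signal versus DMSO.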
# [3] = molecular target: Muscarinic acetylcholine receptor M2 (Homo sapiens) (UniProt P08172); experiment: NVS_GPCR_hM2: NovaScreen (NVS) G Protein-Coupled Receptor Assay for human Muscarinic, M2 Receptor (AID 2283273)
# Outline: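 Filter-based radiodetection read bound radioligand 1 h after dosing CHO-derived membrane protein. Single-concentration duplicates (25 uM) first, then concentration-response for actives; signal loss versus DMSO scored.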
# [4] = molecular target: human Muscarinic, M4 Receptor, CHRM4 (gene 1132) (UniProt P08173); experiment: NVS_GPCR_hM4: NovaScreen (NVS) G Protein-Coupled Receptor Assay for human Muscarinic, M4 Receptor (AID 2283274)
# Outline: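 Filter-based scintillation counting of radioligand bound to CHO-expressed human M4 preparations after 1 h; loss of signal fitted versus DMSO. Initial duplicate testing at 25 uM, concentration-response follow-up for actives.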
# [5] = molecular target: Muscarinic acetylcholine receptor M5 (Homo sapiens) (UniProt P08912); experiment: NVS_GPCR_hM5: NovaScreen (NVS) G Protein-Coupled Receptor Assay for human Muscarinic, M5 Receptor (AID 2283275)
# Outline: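 Chemicals passing a primary duplicate screen at 25 uM were run as singleton concentration series, maximum 50 uM. Displacement of a specific radioligand from CHO-extracted receptor was read by filter scintillation after 1 h, relative to DMSO.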
# [6] = molecular target: human Neuropeptide Receptor Y1 (NPY1), NPY1R (gene 4886) (UniProt P25929); experiment: NVS_GPCR_hNPY1: NovaScreen (NVS) G Protein-Coupled Receptor Assay for human Neuropeptide Receptor Y1 (NPY1) (AID 2283276)
# Outline: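 Displacement of specific radioligand from NPY1 receptor of SK-N-MC origin, read by filtration and scintillation after 1 h. Compounds first tested at 25 uM in duplicate, then actives in concentration series; signal loss relative to DMSO.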
# [7] = molecular target: Neuropeptide Y receptor type 2 (Homo sapiens) (UniProt P49146); experiment: NVS_GPCR_hNPY2: NovaScreen (NVS) G Protein-Coupled Receptor Assay for human Neuropeptide Receptor Y2 (NPY2) (AID 2283277)
# Outline: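 Chemicals were first tested in duplicate at 25 uM, then actives in singleton concentration series to 50 uM. Tracer binding to SK-N-MC-derived protein measured cell-free after 1 h via filter scintillation; signal loss relative to DMSO.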
# [8] = molecular target: human Opioid Receptor Delta 1 (Opiate D1), OPRD1 (gene 4985) (UniProt P41143); experiment: NVS_GPCR_hOpiate_D1: NovaScreen (NVS) G Protein-Coupled Receptor Assay for human Opioid Receptor Delta 1 (Opiate D1) (AID 2283280)
# Outline: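 Membrane preparations from CHO cells bearing the human receptor were incubated 1 h with test chemical, and bound radioligand was counted after filtration. Actives from 25 uM duplicate screening were retested in concentration-response.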
# [9] = molecular target: human Neurotensin Receptor (NTS), NTSR1 (gene 4923) (UniProt P30989); experiment: NVS_GPCR_hNTS: NovaScreen (NVS) G Protein-Coupled Receptor Assay for human Neurotensin Receptor (NTS) (AID 2283279)
# Outline: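 Compounds competed with a radiolabelled ligand for binding to CHO-derived human neurotensin receptor; bound signal counted after filtration, 1 h. Screened first at a single concentration of 25 uM in duplicate, then concentration series to 50 uM maximum for actives.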
# [10] = molecular target: human Purinergic Receptor P2Y, P2RY1 (gene 5028) (UniProt P47900); experiment: NVS_GPCR_hPY2: NovaScreen (NVS) G Protein-Coupled Receptor Assay for human Purinergic Receptor P2Y (AID 2283281)
# Outline: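 Filtration scintillation readout of radioligand displacement on U937 extract, measured 1 h post-dosing. Single 25 uM duplicate screen, then singleton concentration series to 50 uM for chemicals passing threshold; DMSO as baseline.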
# human Neuropeptide Receptor Y1 (NPY1), NPY1R (gene 4886), sequence (P25929 whole entry, looked up): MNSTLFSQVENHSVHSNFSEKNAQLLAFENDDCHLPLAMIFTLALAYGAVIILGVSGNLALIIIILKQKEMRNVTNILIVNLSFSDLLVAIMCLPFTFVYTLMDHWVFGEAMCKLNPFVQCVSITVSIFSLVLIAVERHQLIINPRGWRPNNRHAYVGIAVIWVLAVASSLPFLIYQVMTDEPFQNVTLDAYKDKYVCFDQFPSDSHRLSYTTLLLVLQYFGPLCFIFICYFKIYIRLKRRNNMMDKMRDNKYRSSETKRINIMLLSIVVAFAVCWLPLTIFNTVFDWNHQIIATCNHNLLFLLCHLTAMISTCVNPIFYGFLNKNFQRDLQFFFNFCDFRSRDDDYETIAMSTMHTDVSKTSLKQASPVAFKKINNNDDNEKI
# Muscarinic acetylcholine receptor M5 (Homo sapiens), sequence (P08912 whole entry, looked up): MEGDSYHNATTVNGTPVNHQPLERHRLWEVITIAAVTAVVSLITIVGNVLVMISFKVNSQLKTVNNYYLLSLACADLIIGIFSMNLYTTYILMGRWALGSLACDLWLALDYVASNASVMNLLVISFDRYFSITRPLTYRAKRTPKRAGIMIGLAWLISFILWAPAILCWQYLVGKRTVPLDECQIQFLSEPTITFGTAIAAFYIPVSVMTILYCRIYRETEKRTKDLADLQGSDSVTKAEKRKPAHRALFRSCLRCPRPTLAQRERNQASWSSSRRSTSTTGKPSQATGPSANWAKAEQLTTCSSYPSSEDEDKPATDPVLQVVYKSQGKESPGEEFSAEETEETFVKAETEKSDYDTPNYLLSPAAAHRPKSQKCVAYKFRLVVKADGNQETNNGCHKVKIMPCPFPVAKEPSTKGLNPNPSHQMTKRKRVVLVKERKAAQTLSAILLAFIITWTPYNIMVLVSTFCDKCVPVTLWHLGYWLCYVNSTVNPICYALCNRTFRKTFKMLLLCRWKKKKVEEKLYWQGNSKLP
# Muscarinic acetylcholine receptor M2 (Homo sapiens), sequence (P08172 whole entry, looked up): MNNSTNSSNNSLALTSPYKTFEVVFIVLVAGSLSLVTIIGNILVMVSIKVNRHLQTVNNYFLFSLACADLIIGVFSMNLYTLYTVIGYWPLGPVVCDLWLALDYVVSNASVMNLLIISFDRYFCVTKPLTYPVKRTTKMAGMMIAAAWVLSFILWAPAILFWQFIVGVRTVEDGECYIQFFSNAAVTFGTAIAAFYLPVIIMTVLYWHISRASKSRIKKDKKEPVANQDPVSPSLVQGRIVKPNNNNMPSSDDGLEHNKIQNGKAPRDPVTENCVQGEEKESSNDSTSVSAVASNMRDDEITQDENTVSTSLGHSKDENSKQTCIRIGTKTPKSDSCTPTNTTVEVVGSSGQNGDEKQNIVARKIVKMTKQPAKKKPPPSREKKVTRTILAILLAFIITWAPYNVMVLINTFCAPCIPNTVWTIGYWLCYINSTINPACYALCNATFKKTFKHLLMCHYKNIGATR
# human Neurokinin, NK2 Receptor, TACR2 (gene 6865), sequence (P21452 whole entry, looked up): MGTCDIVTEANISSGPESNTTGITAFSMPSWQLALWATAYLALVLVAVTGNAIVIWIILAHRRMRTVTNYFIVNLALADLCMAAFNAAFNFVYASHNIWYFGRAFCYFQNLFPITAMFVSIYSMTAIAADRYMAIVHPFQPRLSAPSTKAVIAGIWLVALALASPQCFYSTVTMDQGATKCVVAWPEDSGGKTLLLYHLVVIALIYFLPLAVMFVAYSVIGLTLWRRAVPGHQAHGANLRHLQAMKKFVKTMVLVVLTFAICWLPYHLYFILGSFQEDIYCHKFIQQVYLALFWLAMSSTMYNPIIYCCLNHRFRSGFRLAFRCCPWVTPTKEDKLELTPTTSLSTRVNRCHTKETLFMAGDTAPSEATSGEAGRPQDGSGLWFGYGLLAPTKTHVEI
# human Opioid Receptor Delta 1 (Opiate D1), OPRD1 (gene 4985), sequence (P41143 whole entry, looked up): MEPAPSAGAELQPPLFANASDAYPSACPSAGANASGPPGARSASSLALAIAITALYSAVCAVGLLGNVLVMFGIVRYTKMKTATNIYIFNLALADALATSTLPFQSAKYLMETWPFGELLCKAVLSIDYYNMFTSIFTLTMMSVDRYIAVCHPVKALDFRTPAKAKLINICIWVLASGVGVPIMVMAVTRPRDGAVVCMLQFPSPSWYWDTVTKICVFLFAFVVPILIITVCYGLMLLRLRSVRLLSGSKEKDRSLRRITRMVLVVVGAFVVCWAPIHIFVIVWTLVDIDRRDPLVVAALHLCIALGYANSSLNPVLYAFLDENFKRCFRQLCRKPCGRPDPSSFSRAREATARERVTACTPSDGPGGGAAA
# human Purinergic Receptor P2Y, P2RY1 (gene 5028), sequence (P47900 whole entry, looked up): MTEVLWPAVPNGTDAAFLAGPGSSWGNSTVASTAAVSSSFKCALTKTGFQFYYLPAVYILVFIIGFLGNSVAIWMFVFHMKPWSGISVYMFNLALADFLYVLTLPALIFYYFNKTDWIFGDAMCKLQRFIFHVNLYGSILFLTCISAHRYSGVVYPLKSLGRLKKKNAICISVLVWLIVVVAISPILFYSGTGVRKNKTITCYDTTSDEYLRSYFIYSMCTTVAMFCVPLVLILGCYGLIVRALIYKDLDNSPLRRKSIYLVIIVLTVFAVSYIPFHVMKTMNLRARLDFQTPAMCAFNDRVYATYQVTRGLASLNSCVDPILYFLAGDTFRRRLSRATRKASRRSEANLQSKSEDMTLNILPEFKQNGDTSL
# human Muscarinic, M4 Receptor, CHRM4 (gene 1132), sequence (P08173 whole entry, looked up): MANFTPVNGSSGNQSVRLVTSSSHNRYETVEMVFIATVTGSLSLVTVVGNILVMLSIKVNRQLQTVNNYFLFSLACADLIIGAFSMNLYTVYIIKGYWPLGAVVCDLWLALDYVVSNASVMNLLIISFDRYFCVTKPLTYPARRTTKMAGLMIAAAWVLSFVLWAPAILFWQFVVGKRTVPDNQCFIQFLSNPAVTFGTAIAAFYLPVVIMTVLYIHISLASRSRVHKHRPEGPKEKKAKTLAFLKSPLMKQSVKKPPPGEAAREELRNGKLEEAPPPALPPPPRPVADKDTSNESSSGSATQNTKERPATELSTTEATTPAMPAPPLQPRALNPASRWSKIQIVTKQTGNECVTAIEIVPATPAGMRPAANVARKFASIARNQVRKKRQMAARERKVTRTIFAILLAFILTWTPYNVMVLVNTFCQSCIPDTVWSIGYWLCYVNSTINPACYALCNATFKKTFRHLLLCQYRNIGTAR
# Muscarinic acetylcholine receptor M3 (Homo sapiens), sequence (P20309 whole entry, looked up): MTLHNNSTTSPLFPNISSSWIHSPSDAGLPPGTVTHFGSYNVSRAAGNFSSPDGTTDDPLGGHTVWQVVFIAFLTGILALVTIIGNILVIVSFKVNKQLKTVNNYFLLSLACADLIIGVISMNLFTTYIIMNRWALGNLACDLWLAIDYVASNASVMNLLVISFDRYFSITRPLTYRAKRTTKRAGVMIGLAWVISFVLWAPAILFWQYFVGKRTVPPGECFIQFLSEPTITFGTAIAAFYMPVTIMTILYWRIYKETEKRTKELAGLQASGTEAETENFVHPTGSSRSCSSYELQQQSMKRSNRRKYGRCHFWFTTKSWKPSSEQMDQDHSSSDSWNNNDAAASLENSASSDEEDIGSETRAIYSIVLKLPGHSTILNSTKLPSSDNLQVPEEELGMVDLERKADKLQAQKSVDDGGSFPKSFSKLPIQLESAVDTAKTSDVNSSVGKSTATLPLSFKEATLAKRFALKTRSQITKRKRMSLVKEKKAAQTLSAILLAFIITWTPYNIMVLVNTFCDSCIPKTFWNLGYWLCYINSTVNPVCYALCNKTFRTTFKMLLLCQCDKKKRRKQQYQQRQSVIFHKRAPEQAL
# Neuropeptide Y receptor type 2 (Homo sapiens), sequence (P49146 whole entry, looked up): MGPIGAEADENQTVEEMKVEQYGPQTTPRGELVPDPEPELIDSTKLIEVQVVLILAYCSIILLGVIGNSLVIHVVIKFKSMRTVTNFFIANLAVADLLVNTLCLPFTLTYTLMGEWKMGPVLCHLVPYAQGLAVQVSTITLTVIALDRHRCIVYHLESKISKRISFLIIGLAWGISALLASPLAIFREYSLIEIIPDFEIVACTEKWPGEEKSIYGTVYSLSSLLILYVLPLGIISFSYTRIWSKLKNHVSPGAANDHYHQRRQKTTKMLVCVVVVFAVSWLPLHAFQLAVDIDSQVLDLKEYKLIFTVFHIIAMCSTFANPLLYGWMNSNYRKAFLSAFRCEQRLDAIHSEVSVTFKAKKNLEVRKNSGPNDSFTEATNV
# human Neurotensin Receptor (NTS), NTSR1 (gene 4923), sequence (P30989 whole entry, looked up): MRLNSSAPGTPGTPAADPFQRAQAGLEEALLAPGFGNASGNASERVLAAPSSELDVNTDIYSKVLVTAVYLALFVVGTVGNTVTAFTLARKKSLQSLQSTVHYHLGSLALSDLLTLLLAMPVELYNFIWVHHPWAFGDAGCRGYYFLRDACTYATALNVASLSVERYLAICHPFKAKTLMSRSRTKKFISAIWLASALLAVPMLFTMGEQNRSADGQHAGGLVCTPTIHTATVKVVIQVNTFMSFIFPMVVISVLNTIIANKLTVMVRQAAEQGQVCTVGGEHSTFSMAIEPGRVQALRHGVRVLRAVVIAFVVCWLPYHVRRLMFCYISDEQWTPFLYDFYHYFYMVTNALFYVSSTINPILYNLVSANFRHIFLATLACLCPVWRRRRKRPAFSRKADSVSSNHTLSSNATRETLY
structure (smiles),measurement,setting,value
CC12CC1(C)C(=O)N(c1cc(Cl)cc(Cl)c1)C2=O (stereo not given),outcome,[1],inactive
C=C(C)C(=O)[O][Sn]([CH2]CCC)([CH2]CCC)[CH2]CCC,AC50,[2],2.67 µM (active)
same,AC50,[3],5.32 µM (active)
same,AC50,[4],19.1 µM (active)
same,AC50,[5],1.23 µM (active)
same,AC50,[6],1.14 µM (active)
same,AC50,[7],14.8 µM (active)
same,AC50,[1],0.977 µM (active)
same,AC50,[8],0.761 µM (active)
COP(=S)(OC)Oc1ccc(S(=O)(=O)N(C)C)cc1,outcome,[1],inactive
Nc1ncc([N+](=O)[O-])s1,outcome,[1],inactive
O=C(O)C(F)(F)C(F)(F)C(F)(F)C(F)(F)C(F)(F)C(F)(F)C(F)(F)C(F)(F)C(F)(F)C(F)(F)F,AC50,[8],10.7 µM (active)
Oc1cccc2cccnc12,outcome,[6],inactive
same,AC50,[1],4.96 µM (active)
same,outcome,[9],inactive
COP(=S)(OC)Oc1ccc(Sc2ccc(OP(=S)(OC)OC)cc2)cc1,outcome,[1],inactive
same,outcome,[10],inactive
CC(=O)[O][Hg][c]1ccccc1,AC50,[2],0.562 µM (active)
same,AC50,[3],0.909 µM (active)
same,AC50,[4],0.77 µM (active)
same,AC50,[5],0.591 µM (active)
same,AC50,[6],0.51 µM (active)
same,AC50,[7],8.48 µM (active)
same,AC50,[1],0.52 µM (active)
same,AC50,[8],0.848 µM (active)
same,AC50,[10],5.96 µM (active)
CC(C)(C)c1cc(O)ccc1O,AC50,[1],16.3 µM (active)
CC(C)(C)CC(C)(C)c1ccc(O)cc1,outcome,[3],inactive
same,AC50,[1],25 µM (active)
same,AC50,[8],8.28 µM (active)
same,outcome,[10],inactive
COP(=S)(OC)Oc1cc(Cl)c(Cl)cc1Cl,outcome,[1],inactive
CCC(=O)C(CC(C)N(C)C)(c1ccccc1)c1ccccc1 (stereo not given),AC50,[2],10.7 µM (active)
same,AC50,[3],9.96 µM (active)
same,AC50,[4],8.3 µM (active)
same,AC50,[5],4.57 µM (active)
O=C(Nc1ccc2[nH]ccc2c1)c1cc2cc(F)ccc2n1Cc1cccc(F)c1,outcome,[5],inactive
O=C1C2(Cl)C3(Cl)C4(Cl)C(Cl)(Cl)C5(Cl)C3(Cl)C1(Cl)C5(Cl)C24Cl (stereo not given),outcome,[2],inactive
same,outcome,[3],inactive
same,outcome,[4],inactive
Nc1cccc2ccccc12,AC50,[1],4.28 µM (active)
CCN1CCC2(CC1)COc1cc3c(cc12)N(C(=O)c1ccc(-c2ccc(-c4nnc(C)o4)cc2C)cc1)CC3,AC50,[2],0.676 µM (active)
same,AC50,[3],1.32 µM (active)
same,AC50,[4],1.9 µM (active)
same,AC50,[5],2.03 µM (active)
